Paper PMC7862700, “An all-to-all approach to the identification of sequence-specific readers for epigenetic DNA modifications on cytosine”

Tests used:
Experiment in all cases: DAPPL (digital affinity profiling via proximity ligation, sequencing); 10 mM Tris-HCl pH 7.5, 50 mM NaCl, 1 mM DTT, 4% glycerol, room temperature, 30 min; GST-TFs on glutathione beads, 16-mer random dsDNA library, 0.1% formaldehyde crosslink after washing; high values mean tight binding
Settings in all cases: protein: recombinant; tags: N-terminal GST; dsDNA, one strand shown
ELK1 = molecular target: T1, ELK1 (Homo sapiens, UniProt P19419 1-428)
T1 sequence: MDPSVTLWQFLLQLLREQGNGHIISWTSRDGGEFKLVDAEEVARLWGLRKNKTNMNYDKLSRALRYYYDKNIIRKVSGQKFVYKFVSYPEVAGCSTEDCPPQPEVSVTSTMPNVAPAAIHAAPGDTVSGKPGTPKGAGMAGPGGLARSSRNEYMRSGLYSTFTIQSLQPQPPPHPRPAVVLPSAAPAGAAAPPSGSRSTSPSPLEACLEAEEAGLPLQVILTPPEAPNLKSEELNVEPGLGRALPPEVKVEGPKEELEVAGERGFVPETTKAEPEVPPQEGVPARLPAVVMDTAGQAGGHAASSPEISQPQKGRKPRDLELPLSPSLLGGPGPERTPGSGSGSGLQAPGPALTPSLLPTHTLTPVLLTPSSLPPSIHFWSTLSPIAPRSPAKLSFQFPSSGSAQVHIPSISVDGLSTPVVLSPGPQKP
Summary of the method: (§1)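 A tag-only sample was pooled with DNA-barcoded human transcription factors that had been expressed in yeast as GST fusions and captured on glutathione beads. The pools were incubated for 30 min at room temperature with 200 nmole of a random double-stranded 16-mer DNA library in Tris/NaCl/DTT/glycerol buffer, then washed, crosslinked with 0.1% formaldehyde, proximity-ligated (BsaI/T4 ligase, 1 h, 37 °C), PCR-amplified and sequenced on an Illumina NextSeq500. Binding signal is each hexamer's read frequency for a factor divided by its frequency for the tag-only sample.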

GABPA = molecular target: T2, GABPA (Homo sapiens, UniProt Q06546 1-454)
T2 sequence: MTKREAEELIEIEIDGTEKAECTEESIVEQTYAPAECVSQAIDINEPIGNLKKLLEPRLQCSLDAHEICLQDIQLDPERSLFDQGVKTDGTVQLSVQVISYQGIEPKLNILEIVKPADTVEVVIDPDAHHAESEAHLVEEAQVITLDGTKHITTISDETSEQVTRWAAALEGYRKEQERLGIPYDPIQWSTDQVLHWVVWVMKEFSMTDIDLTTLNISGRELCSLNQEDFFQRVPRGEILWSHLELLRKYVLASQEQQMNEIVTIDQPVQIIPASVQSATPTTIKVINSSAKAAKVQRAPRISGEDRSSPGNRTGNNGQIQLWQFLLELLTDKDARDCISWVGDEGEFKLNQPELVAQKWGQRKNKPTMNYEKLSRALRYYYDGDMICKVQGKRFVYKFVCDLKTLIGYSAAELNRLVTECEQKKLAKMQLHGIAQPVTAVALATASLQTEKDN
Summary of the method: as §1

ELF1 = ELF1 (Homo sapiens, UniProt P32519 1-619)
Summary of the method: as §1

EHF = molecular target: T3, EHF (Homo sapiens, UniProt Q9NZC4 1-300)
T3 sequence: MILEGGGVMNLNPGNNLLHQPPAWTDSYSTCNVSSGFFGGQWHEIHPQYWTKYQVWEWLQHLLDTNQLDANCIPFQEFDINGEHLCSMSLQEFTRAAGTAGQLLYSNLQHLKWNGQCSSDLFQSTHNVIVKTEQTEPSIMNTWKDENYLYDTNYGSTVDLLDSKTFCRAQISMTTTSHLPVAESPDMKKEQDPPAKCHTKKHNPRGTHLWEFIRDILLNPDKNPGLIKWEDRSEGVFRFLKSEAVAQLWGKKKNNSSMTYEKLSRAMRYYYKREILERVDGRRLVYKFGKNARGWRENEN
Summary of the method: as §1

SPIB = SPIB (Homo sapiens, UniProt Q01892 1-262)
Summary of the method: as §1

FEV = molecular target: T4, FEV (Homo sapiens, UniProt Q99581 1-238)
T4 sequence: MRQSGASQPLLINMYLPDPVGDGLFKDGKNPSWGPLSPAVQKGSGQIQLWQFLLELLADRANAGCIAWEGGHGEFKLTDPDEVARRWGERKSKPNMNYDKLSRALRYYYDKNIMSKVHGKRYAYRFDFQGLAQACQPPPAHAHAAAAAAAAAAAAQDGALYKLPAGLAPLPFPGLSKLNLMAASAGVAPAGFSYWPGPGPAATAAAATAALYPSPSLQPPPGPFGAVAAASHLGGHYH
Summary of the method: as §1

ETV5 = ETV5 (Homo sapiens, UniProt P41161 1-510)
Summary of the method: as §1

ELF4 = ELF4 (Homo sapiens, UniProt Q99607 1-663)
Summary of the method: as §1

ETV2 = molecular target: T5, ETV2 (Homo sapiens, UniProt O00321 1-342)
T5 sequence: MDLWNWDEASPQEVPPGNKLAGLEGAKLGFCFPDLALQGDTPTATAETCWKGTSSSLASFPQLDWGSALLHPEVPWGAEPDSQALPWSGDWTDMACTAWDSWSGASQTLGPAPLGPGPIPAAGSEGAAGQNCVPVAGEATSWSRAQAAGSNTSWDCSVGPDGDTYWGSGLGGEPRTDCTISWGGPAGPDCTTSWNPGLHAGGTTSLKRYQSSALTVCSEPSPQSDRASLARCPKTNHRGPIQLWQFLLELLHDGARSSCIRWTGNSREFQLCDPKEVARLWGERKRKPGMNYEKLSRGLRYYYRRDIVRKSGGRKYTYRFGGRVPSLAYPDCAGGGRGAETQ
Summary of the method: as §1

ELF3 = molecular target: T6, ELF3 (Homo sapiens, UniProt P78545 1-371)
T6 sequence: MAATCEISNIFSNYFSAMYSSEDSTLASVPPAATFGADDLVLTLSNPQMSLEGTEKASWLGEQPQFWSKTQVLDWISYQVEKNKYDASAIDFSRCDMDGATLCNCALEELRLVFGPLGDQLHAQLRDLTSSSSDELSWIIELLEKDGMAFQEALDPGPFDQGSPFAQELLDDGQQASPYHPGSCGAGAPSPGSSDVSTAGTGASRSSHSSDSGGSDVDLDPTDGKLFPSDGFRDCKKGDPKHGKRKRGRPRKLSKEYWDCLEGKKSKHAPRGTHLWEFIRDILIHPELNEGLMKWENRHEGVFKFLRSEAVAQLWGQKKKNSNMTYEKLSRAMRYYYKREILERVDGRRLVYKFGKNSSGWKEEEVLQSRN
Summary of the method: as §1

ETV1 = ETV1 (Homo sapiens, UniProt P50549 1-477)
Summary of the method: as §1

ERF = molecular target: T7, ERF (Homo sapiens, UniProt P50548 1-548)
T7 sequence: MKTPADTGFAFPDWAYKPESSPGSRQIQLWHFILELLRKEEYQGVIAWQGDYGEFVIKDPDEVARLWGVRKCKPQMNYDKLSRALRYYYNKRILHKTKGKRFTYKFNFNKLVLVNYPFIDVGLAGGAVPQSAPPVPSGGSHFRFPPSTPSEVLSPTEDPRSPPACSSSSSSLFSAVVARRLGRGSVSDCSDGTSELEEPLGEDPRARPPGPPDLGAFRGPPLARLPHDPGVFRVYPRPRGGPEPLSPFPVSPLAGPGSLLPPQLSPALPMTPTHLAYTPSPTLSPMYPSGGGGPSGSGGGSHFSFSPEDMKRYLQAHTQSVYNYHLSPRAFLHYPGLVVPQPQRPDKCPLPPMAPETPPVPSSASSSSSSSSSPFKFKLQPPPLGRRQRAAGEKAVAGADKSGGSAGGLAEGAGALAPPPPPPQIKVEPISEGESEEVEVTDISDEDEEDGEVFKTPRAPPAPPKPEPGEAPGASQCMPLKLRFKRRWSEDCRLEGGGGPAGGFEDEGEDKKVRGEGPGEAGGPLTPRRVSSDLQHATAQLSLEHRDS
Summary of the method: as §1

ETS2 = molecular target: T8, ETS2 (Homo sapiens, UniProt P15036 1-469)
T8 sequence: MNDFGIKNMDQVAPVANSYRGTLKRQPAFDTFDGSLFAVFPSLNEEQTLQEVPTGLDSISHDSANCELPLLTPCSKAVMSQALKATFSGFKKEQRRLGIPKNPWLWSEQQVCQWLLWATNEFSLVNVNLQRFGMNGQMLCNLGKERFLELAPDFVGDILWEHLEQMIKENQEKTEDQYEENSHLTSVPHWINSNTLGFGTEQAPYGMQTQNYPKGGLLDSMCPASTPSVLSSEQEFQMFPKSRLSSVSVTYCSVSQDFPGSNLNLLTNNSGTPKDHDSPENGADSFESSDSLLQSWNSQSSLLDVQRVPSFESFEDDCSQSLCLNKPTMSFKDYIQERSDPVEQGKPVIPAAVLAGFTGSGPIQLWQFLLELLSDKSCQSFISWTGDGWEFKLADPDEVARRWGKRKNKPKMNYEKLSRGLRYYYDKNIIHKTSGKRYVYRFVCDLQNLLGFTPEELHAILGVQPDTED
Summary of the method: as §1

SPDEF = molecular target: T9, SPDEF (Homo sapiens, UniProt O95238 1-335)
T9 sequence: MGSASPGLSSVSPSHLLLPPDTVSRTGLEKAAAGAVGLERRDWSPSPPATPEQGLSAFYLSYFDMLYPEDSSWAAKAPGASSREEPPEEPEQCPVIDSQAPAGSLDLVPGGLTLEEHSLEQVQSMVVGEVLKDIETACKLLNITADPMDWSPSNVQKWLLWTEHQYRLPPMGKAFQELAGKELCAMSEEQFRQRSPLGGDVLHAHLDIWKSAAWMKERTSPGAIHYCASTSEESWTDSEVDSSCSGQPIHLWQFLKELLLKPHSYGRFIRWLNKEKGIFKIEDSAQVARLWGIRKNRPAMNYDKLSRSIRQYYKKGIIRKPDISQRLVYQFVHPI
Summary of the method: as §1

ETV3 = molecular target: T10, ETV3 (Homo sapiens, UniProt P41162-2 1-143)
T10 sequence: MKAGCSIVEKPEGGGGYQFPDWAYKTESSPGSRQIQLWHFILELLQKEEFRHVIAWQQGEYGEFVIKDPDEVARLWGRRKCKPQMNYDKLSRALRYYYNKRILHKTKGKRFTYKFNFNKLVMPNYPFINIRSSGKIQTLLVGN
Summary of the method: as §1

ERG = molecular target: T11, ERG (Homo sapiens, UniProt P11308 1-479)
T11 sequence: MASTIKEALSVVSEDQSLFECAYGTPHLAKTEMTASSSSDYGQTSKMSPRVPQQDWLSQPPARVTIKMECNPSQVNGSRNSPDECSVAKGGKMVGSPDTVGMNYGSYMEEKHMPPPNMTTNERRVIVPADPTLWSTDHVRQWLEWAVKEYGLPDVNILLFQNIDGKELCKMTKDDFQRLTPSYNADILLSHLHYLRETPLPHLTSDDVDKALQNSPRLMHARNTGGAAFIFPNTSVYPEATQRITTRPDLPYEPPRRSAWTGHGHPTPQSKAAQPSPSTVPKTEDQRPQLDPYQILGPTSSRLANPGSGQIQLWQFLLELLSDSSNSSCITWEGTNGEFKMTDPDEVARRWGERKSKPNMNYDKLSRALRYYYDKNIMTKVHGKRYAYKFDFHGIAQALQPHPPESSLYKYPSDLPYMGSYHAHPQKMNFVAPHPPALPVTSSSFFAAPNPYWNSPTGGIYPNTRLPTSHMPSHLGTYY
Summary of the method: as §1

ETV3L = molecular target: T12, ETV3L (Homo sapiens, UniProt Q6ZN32 1-361)
T12 sequence: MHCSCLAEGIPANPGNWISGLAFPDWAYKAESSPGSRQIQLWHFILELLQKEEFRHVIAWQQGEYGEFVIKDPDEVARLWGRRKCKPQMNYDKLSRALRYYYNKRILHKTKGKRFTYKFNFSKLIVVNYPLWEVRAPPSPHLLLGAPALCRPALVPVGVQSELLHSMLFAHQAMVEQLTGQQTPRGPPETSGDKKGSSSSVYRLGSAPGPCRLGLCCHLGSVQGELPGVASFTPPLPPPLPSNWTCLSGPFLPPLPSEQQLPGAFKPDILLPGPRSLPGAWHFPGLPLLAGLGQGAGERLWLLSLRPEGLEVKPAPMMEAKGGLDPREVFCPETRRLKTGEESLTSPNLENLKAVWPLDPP
Summary of the method: as §1

Chain of ETV5 (P41161 whole entry): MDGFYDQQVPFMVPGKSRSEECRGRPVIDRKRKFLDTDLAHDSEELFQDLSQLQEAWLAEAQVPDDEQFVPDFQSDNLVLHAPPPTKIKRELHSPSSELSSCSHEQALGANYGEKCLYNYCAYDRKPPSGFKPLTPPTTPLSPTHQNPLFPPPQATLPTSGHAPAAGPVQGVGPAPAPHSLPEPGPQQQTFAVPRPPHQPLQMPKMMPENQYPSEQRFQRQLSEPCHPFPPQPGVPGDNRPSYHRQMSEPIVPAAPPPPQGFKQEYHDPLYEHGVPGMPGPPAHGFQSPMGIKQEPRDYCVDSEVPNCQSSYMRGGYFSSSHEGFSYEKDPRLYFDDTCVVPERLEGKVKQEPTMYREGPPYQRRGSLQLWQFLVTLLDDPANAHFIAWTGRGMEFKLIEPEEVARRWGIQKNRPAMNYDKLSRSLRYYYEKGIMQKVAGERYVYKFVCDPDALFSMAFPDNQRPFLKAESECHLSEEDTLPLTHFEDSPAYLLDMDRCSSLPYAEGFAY
Chain of ELF1 (P32519 whole entry): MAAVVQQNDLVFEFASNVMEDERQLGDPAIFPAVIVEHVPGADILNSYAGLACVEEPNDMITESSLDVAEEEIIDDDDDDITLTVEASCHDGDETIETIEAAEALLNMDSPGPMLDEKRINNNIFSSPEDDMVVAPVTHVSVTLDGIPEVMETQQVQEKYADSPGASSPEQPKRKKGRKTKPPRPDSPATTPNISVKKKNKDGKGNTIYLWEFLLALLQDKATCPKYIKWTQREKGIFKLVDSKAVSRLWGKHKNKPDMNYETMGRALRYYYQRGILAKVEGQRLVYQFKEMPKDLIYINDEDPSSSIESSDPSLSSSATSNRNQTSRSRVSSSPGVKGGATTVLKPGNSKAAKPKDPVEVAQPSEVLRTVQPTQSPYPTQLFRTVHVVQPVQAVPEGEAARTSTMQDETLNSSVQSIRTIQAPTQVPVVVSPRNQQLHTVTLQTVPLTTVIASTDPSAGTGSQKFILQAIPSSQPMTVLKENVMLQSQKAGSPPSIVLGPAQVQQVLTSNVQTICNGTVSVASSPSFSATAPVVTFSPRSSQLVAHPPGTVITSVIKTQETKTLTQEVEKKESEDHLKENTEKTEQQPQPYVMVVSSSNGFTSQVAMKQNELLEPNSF
Chain of SPIB (Q01892 whole entry): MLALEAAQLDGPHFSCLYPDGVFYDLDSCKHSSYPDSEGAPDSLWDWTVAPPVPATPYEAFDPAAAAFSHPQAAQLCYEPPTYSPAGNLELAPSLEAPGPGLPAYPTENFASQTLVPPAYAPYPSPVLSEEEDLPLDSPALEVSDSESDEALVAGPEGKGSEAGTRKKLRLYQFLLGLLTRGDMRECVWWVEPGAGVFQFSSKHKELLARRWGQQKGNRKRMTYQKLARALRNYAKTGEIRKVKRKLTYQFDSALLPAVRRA
Chain of ELF4 (Q99607 whole entry): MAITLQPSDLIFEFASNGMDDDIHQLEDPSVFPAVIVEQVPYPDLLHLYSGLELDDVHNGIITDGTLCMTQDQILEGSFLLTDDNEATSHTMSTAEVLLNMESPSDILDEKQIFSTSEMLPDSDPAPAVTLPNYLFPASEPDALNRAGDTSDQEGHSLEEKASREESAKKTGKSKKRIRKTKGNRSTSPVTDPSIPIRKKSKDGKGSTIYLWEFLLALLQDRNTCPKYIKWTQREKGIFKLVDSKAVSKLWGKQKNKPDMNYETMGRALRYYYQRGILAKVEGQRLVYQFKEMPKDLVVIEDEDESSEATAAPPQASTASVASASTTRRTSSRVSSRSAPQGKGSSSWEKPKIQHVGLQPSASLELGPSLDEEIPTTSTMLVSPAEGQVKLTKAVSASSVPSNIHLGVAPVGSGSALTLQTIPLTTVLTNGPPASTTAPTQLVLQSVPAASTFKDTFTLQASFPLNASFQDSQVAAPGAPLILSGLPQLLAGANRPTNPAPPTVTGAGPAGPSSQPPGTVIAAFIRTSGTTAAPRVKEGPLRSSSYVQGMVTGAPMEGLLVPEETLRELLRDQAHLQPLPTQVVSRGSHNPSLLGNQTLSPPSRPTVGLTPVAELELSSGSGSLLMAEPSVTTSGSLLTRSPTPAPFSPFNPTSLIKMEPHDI
Chain of ETV1 (P50549 whole entry): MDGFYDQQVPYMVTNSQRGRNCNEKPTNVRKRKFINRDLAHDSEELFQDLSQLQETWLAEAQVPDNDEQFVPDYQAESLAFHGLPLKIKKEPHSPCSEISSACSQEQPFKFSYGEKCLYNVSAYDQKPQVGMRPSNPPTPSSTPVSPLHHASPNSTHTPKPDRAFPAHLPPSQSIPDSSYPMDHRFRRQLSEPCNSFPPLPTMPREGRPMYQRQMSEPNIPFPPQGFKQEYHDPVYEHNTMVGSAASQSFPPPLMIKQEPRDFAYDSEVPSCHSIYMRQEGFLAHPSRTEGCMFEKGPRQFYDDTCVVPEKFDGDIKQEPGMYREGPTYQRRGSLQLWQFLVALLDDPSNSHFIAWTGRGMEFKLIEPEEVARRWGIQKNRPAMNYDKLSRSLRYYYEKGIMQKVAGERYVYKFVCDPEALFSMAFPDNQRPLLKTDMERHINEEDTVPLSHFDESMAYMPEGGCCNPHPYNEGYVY

| Sequence | binding signal (ELK1) | binding signal (GABPA) | binding signal (ELF1) | binding signal (EHF) | binding signal (SPIB) | binding signal (FEV) | binding signal (ETV5) | binding signal (ELF4) | binding signal (ETV2) | binding signal (ELF3) | binding signal (ETV1) | binding signal (ERF) | binding signal (ETS2) | binding signal (SPDEF) | binding signal (ETV3) | binding signal (ERG) | binding signal (ETV3L) |
| --- | --- | --- | --- | --- | --- | --- | --- | --- | --- | --- | --- | --- | --- | --- | --- | --- | --- |
| ATAGCC | 1.08 fold enrichment (6-mer frequency, TF over GST control) | 1.11 fold enrichment (6-mer frequency, TF over GST control) | 1.05 fold enrichment (6-mer frequency, TF over GST control) | 1.1 fold enrichment (6-mer frequency, TF over GST control) | 1.04 fold enrichment (6-mer frequency, TF over GST control) | 1.1 fold enrichment (6-mer frequency, TF over GST control) | 1.1 fold enrichment (6-mer frequency, TF over GST control) | 1.1 fold enrichment (6-mer frequency, TF over GST control) | 1 fold enrichment (6-mer frequency, TF over GST control) | 1.15 fold enrichment (6-mer frequency, TF over GST control) | 1.03 fold enrichment (6-mer frequency, TF over GST control) | 1.1 fold enrichment (6-mer frequency, TF over GST control) | 1.07 fold enrichment (6-mer frequency, TF over GST control) | 1.08 fold enrichment (6-mer frequency, TF over GST control) | 1.06 fold enrichment (6-mer frequency, TF over GST control) |  |  |
| AGCGCT |  | 1.04 fold enrichment (6-mer frequency, TF over GST control) | 1.05 fold enrichment (6-mer frequency, TF over GST control) |  | 1.09 fold enrichment (6-mer frequency, TF over GST control) | 1 fold enrichment (6-mer frequency, TF over GST control) | 1.01 fold enrichment (6-mer frequency, TF over GST control) | 1.06 fold enrichment (6-mer frequency, TF over GST control) |  |  | 1.02 fold enrichment (6-mer frequency, TF over GST control) | 1.04 fold enrichment (6-mer frequency, TF over GST control) | 1.09 fold enrichment (6-mer frequency, TF over GST control) |  | 1.01 fold enrichment (6-mer frequency, TF over GST control) | 1.02 fold enrichment (6-mer frequency, TF over GST control) | 1.08 fold enrichment (6-mer frequency, TF over GST control) |
